Out of some 330,000 compounds screened, about 10,000 (3%) were called active.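 How the source made its calls: active means inhibition of at least 50% at 8 µM in the primary screen; inactive means the rest.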 The list comes from a sample in which actives are over-represented; it also holds similar structures and randomly drawn compounds.
Target: Protein Mdm4 (Homo sapiens) + E3 ubiquitin-protein ligase Mdm2 (Homo sapiens) (UniProt O15151+Q00987)
Assay: disruptors of Mdm2/MdmX RING complex – cell-based, luminescence, split luciferase, SaOS-2, uHTS, primary screen (AID 485346)
Conditions: SaOS-2 split-luciferase Mdm2/MdmX complementation, at 8 µM, hits give high values

Sequence of Protein Mdm4 (Homo sapiens) + E3 ubiquitin-protein ligase Mdm2 (Homo sapiens) (O15151 whole entry, looked up): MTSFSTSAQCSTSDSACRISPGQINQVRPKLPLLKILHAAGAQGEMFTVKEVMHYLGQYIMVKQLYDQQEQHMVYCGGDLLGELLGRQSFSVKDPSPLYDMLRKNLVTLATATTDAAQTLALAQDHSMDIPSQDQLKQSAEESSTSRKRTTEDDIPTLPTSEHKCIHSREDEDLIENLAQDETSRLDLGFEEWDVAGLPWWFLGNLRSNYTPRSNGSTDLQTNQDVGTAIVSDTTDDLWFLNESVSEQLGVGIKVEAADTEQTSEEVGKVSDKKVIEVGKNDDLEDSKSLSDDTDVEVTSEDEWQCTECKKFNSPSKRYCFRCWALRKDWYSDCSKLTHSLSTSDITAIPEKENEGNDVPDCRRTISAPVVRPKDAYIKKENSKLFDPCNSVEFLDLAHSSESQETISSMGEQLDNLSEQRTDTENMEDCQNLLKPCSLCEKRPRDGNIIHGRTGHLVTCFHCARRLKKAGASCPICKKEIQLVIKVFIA
Sequence of Protein Mdm4 (Homo sapiens) + E3 ubiquitin-protein ligase Mdm2 (Homo sapiens) (Q00987 whole entry, looked up): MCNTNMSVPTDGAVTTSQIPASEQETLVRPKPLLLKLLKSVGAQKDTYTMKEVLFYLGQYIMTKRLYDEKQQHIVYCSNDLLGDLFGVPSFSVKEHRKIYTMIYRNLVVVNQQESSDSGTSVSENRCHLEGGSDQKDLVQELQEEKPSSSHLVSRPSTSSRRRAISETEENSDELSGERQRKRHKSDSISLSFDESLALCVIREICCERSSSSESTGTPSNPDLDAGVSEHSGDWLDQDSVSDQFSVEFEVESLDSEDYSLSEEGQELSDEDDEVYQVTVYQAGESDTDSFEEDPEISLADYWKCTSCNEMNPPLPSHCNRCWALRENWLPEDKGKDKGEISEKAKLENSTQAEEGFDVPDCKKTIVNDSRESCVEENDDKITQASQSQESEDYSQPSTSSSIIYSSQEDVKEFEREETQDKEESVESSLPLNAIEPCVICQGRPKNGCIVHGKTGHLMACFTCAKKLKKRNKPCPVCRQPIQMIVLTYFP

inhibition, inactive:
CCOC(=O)N1CCN(C(=O)CSc2nc(=O)n3cccc(C)c3n2)CC1 -0.597%
COc1ccc(/C=C2\SC(=S)N(CCC(=O)Nc3cccc(C(=O)O)c3)C2=O)cc1OC 0.635%
CCC/C(O)=C1\C(=O)CC(C)(C)CC1=Nc1ccccc1OC 17.5%
O=C(c1ccncc1)N1CCN(S(=O)(=O)c2cccc([N+](=O)[O-])c2)CC1 -3.71%
N/C(=N\OC(=O)/C=C/c1ccccc1)c1ccc(Br)cc1 13.5%
O=C(N/N=C/c1cc2c(cc1Br)OCO2)C1COc2ccccc2O1 (stereo not given) 3.36%
COc1cccc(NC(=O)COC(=O)c2ccc3ccccc3n2)c1 -8.32%
CSCCC1NC(=O)N(CC(=O)Nc2cccc(S(=O)(=O)N3CCCCCC3)c2)C1=O (stereo not given) 2.6%
CSc1ncc(Cl)c(C(=O)Nc2cc(C)ccc2C)n1 -15.6%
CN(C)c1ccc(C=C2C(=O)OC3(CCCC3)OC2=O)cc1 -3.25%
COc1cc(C(=O)OCc2cc(=O)n3ccsc3n2)ccc1OC(C)C -18.9%
S=C(NCc1cccnc1)Nc1ccc(Cl)cc1Cl 4.36%
O=C1N[C@@H](c2ccccc2)COC(=O)[C@H](Cc2ccc(F)cc2)C/C=C\C[C@@H]1CC(=O)N(CCO)Cc1ccccc1 9.71%
CN(C(=O)CSc1cccc[n+]1[O-])C1CCCCC1 20.9%
CC1CCCCC12NC(=O)N(CC(=O)OCc1c(F)cccc1Cl)C2=O (stereo not given) 2.6%
O=C(NCCS(=O)(=O)N1CCN(c2ccc(F)cc2)CC1)c1ccc2c(c1)OCO2 7.26%
CCCNc1c(N)c(=O)c1=O 12.6%
CCOC(=O)C1(CCOc2ccccc2)CCN(Cc2cc(OC)c(O)cc2Cl)CC1 28.9%
COc1ccc(C)cc1NC(=O)CCCN1C(=O)NC(C)(C)C1=O 7.88%
COc1ccccc1N1CCN(C(=O)c2c(-c3c(Cl)cccc3Cl)noc2C)CC1 15.5%
CC1C(=O)N(Cc2ccccc2)c2ccccc2N1C(=O)c1ccccc1 (stereo not given) 4.7%

inhibition, active:
Cc1c(C(=O)Nc2cccc(Cl)c2)cn2c(nc3ccccc32)c1C#N 60.3%
Clc1ccc2c(c1)C1=C(C(c3ccncc3)O2)C(c2ccc(Br)cc2)n2ncnc2N1 (stereo not given) 70.4%
O=C(CCCN1C(=O)/C(=C/c2ccccc2)SC1=S)Nc1ccc(O)cc1 94.8%
COc1cc2c(cc1NC(=O)COC(=O)/C=C/c1ccccc1)oc1ccccc12 51.9%
